Screens deposited in PubChem by several laboratories.
Compounds with a hit are over-represented: about 5.4% of the library has one in this group of screens.
Exocytosis inh – blocks lytic granule exocytosis; TALL-104 LAMP-1 surface exposure, flow cytometry; cells stimulated with thapsigargin and PMA; inhibition, % at 10 µM; hit rate 0.66% among 360,000; AID 651702;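 active = inhibition above about 55%, limit read from the data; inconclusive = no clear call, values can overlap the other calls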
PfM18AAP inh-1 – PfM18AAP enzyme inhibition; hit rate 1.2% among 290,000; AID 1822; recombinant PfM18AAP, H-Glu-NHMec fluorogenic cleavage; inhibition, % at 7.35 µM;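 active = inhibition above the campaign mean inhibition over all tested compounds plus 3 SD, cut at about 28% in these data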;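 also: 0% = plate median of test compound wells and 100% = 2 mM ZnCl2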
ALR inh – human ALR oxidase inhibition via reduced H2O2; purified ALR, DTT oxidation, H2O2 HRP-luminol luminescence; inhibition, % (no concentration beside the values); hit rate 3.8% among 290,000; AID 485317;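 active = mean replicate inhibition above about 79%, with every replicate also reaching it, limit read from the data; inconclusive = only one of the two criteria met; inactive = mean below limit and not every replicate reaching it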
Target sequence (P55789 whole entry, looked up): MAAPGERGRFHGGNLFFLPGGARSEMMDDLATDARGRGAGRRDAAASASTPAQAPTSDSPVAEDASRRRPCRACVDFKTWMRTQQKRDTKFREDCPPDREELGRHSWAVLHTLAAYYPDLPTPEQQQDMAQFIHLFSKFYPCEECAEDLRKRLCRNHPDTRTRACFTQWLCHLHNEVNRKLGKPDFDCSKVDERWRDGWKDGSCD
SMARCA2 activ – SMARCA2 function activation, primary screen; hit rate 1% among 370,000; activation, % at 9.1 µM; MG213 cells, MMTV-luciferase reporter, dexamethasone, overnight; AID 652017; in the data active = activation above about 7.8%;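 also: 0% = vehicle wells and 100% = reference activator wells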
GASC-1 inh – human JMJD2C demethylase inhibition; inhibition, % at 2.35 µM; GST-JMJD2C(1-420) H3K9me3 demethylation, DELFIA europium; hit rate 0.069% among 330,000; AID 2099;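 active = more than half of a compound's replicate wells show inhibition beyond 50%, single wells judged on their own value; inconclusive = some, but no more than half, of replicates pass 50% inhibition; inactive = no replicate passes 50% inhibition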;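 also: signal counts dimethyl H3K9 product captured on neutravidin plate; 0% = median of DMSO wells and 100% = 0.3 times that DMSO median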
Target sequence (Q9H3R0 1-420 limits assumed): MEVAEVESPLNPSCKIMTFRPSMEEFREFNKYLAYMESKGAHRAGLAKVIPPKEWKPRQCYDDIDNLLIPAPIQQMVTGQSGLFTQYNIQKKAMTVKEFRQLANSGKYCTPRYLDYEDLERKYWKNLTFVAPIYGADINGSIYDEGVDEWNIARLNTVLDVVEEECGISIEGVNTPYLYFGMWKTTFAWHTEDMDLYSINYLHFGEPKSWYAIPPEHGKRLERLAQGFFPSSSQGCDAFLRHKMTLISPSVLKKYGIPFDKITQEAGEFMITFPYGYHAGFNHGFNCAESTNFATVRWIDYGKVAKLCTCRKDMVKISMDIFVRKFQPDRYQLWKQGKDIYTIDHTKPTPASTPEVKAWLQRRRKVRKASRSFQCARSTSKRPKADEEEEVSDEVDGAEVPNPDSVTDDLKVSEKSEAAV
beta cell repl – MIN6 beta-cell proliferation induction. MIN6 cells proliferation, ATPlite luminescence, 48 h; cells starved in 0.2% serum; 100% = growth in 10% serum. proliferation, % at 10 µM. AID 2380. hit rate 0.29% among 330,000;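 active = compounds whose signal lies at least 3.5 SD above the mean of all wells on their plate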;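 also: 0% = DMSO-treated cells in low-serum medium and 100% = 10% serum control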
PfM18AAP inh-2 – PfM18AAP inhibition, confirmation | shares compounds with PfM18AAP inh-1 | recombinant PfM18AAP, H-Glu-NHMec fluorogenic cleavage | inhibition, % at 7.35 µM | hit rate 28% among 2,400;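 active = mean inhibition over replicate wells above the hit cutoff set for the earlier primary screen, cut at about 29% in these data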;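 also: 0% = median of test compound wells and 100% = 2 mM ZnCl2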
CTSL1 confirm – Cathepsin L (human) inhibition, confirmation. purified cathepsin L1, Z-Leu-Arg-MCA fluorescence. 2,400 tested, under 10 active. inhibition, % at 5.96 µM. shares compounds with PfM18AAP inh-1;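 active = average inhibition across replicates above the hit cutoff set in the earlier primary screen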;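 also: 0% = median of test compound wells and 100% = Z-Phe-Ala-diazomethylketone 1 µM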
* = called active by the depositor; ? = inconclusive; / = not tested or not shown.

SMILES | Exocytosis inh | PfM18AAP inh-1 | ALR inh | SMARCA2 activ | GASC-1 inh | beta cell repl | PfM18AAP inh-2 | CTSL1 confirm
COc1ccc(N2CCN(Cc3nnnn3C3CCCCC3)CC2)cc1 | -2 | 5 | 23 | -1 | 2 | -2 | / | /
COCCNC(=O)C1(C)CCCN(C(=O)c2ccc(N(C)C)cc2)C1 (configuration not stated) | -11 | / | / | -6 | / | / | / | /
CNC(=O)C[C@H]1C(=O)N(c2ccc(Br)cc2)C[C@@H]1C | 1 | / | / | -3 | / | / | / | /
Cc1scc(C(=O)Nn2cnnc2)c1-c1ccccc1 | -1 | 64* | -20 | / | 0 | 0 | 60* | 0
O=C(NCc1ccc(Cl)cc1)C1C2C=CC3(CN(Cc4ccccc4)C(=O)C13)O2 (configuration not stated) | / | / | / | 6 | / | / | / | /
Cc1sc2nc(CSCC(=O)Nc3ccc(C(F)(F)F)cc3)[nH]c(=O)c2c1C | -1 | / | / | -3 | 2 | 0 | / | /
CCOc1ccc(C(=O)NCCc2ccccc2)cc1 | -1 | 2 | / | 1 | 1 | -3 | / | /
CCN(Cc1cn(CC2CCCCC2)nn1)S(=O)(=O)c1ccccc1Br | / | / | / | -2 | / | / | / | /
CCCC(=O)N(c1ccc2oc(=O)sc2c1)S(=O)(=O)c1ccccc1 | 4 | 33* | 4 | 1 | -2 | -5 | -18 | -1
Nc1ccccc1N=Nc1ccccc1N | -4 | 41* | 87* | 7 | -4 | -4 | 6 | 2
Cc1ccccc1CN1CCCCC(NC(=O)c2ccc3ccccc3c2)C1=O (configuration not stated) | / | / | / | -3 | / | / | / | /
O=C1CSc2ccc(C(=O)N3CCCC(C(=O)N4CCCC4)C3)cc2N1 (configuration not stated) | / | / | / | -4 | / | / | / | /
Nc1nncn1C(=O)c1cc(Br)ccc1Cl | 8 | 46* | / | 2 | 0 | -4 | 48* | 10
Cc1cccc(/C=N/NC(=O)c2ccc3c(c2)OCCO3)c1O | 0 | 27 | 14 | -4 | ? | -7 | / | /
Cc1ccccc1N1CCN(Cc2cc3c(cc2[N+](=O)[O-])OCO3)CC1 | 21 | 35* | -3 | 2 | -29 | -2 | -26 | -1
O=C(CNC(=O)c1ccccc1)NCCc1ccc(O)c(O)c1 | 0 | 84* | / | -3 | 70 | 4 | 73* | -5
C[C@@H]1CN([C@H](C)CO)C(=O)CCCn2cc(nn2)CO[C@H]1CN(C)S(=O)(=O)c1cn(C)cn1 | / | / | / | 3 | / | / | / | /
O=C(O)c1cc(NC(=O)c2ccccc2F)cc(NC(=O)c2ccccc2F)c1 | 1 | 4 | 5 | -1 | 3 | -4 | / | /
O=c1c2ccccc2cnn1Cc1n[nH]c(=S)n1-c1ccccc1 | -2 | 35* | 27 | 0 | 10 | 0 | 18 | 4
Cc1cc(C(=O)CSc2ncn[nH]2)c(C)n1-c1cccc(S(=O)(=O)N2CCOCC2)c1 | 0 | 46* | 5 | 0 | 5 | -1 | 24 | 5
CSc1ncccc1C(=O)OCC(=O)NC1CCCCC1 | 2 | / | / | -1 | -2 | 0 | / | /
C=CCN1C(=O)[C@@H](CC(=O)NCCCC)[C@]2(C(=O)OC)CCCCC=C12 | / | / | / | -1 | / | / | / | /
CC1CCCCN1CC(=O)Nc1ccc(N2CCCCCC2)cc1 (configuration not stated) | 0 | 7 | 99* | -4 | -1 | 0 | / | /
O=C(N[C@H](Cc1ccccc1)C(=O)N1CCN(Cc2ccccn2)CC1)[C@H]1O[C@@H](n2ccc(=O)[nH]c2=O)[C@H](O)[C@@H]1O | / | / | / | 3 | / | / | / | /
c1cc2c(cc1NC1CCCCCC1)OCO2 | -1 | 53* | 26 | 1 | -39 | 3 | 28 | -2
SMILES | Exocytosis inh | PfM18AAP inh-1 | ALR inh | SMARCA2 activ | GASC-1 inh | beta cell repl | PfM18AAP inh-2 | CTSL1 confirm
CC1(C)Cc2c(sc(NC(=O)C(=O)NCCCN3CCOCC3)c2C#N)CO1 | -11 | 49* | 5 | -3 | -1 | -3 | -4 | 4
Nc1cc2c(cc1O)CCCC2 | -4 | 33* | 15 | 6 | 5 | -3 | 58* | 1
N#CCC(=O)NNC(=S)Nc1ccccc1C(F)(F)F | 0 | 46* | 23 | 0 | 2 | -7 | -37 | 1
COc1cc(CN2CCCCCC2)c([N+](=O)[O-])cc1OC | -6 | 33* | -19 | 2 | -1 | -1 | -30 | -7
Cc1c(Br)c(O)c(Br)c2sc(=O)oc12 | 43 | 36* | 34 | 0 | 1 | -6 | -34 | 0
N#Cc1cccc(NC(=O)OCCCN2CCC3(CCCCC3)C2=O)c1 | / | / | / | -4 | / | / | / | /
Oc1ccc(N2CCN(c3ncnc4sc(-c5ccccc5)cc34)CC2)cc1 | 1 | 44* | / | -4 | -33 | / | 10 | 0
N#Cc1c(C(F)(F)F)cc(-c2ccco2)nc1SCc1ccncc1 | 3 | 44* | / | 0 | -25 | -2 | -43 | 7
COc1cccc(/C=N/c2sc(Cc3ccccc3)c(C)c2C(N)=O)c1O | -3 | 34* | 12 | -1 | 2 | 1 | -24 | -5
COc1cc(C2Nc3ccc4ncccc4c3C3=C2C(=O)CCC3)cc(OC)c1O (configuration not stated) | 3 | 43* | / | 0 | 26 | -4 | -5 | 2
CCCn1c(SCC(=O)Nc2ccc(F)c(Cl)c2)nc(O)cc1=O | -3 | / | / | -4 | -6 | -5 | / | /
CN(C)/N=C1\CCS(=O)(=O)c2sccc21 | -1 | -6 | / | 0 | 5 | -3 | / | /
CC(=O)NC(c1ccco1)c1ccc2cccnc2c1O (configuration not stated) | 16 | 48* | 6 | / | -4 | -6 | -13 | 5
COCCCNC(=S)N1CCN(C)CC1 | -3 | -14 | -2 | -3 | -5 | -1 | / | /
CC1CN(Cc2nc3c(c(=O)n(C)c(=O)n3C)n2Cc2ccccc2)CC(C)O1 (configuration not stated) | 4 | 55* | -6 | -2 | -6 | -1 | -55 | 1
O=C(Nn1cnnc1)c1cc(-c2cccc(Br)c2)nc2ccccc12 | -4 | 61* | -1 | 6 | -4 | -4 | 57* | 2
COc1cc(OC)c2c(=O)c3c(C(=O)O)c(O)ccc3oc2c1 | / | / | / | -1 | / | / | / | /
Cc1cc(C)nc(SCNC(=O)c2ccc(F)cc2)n1 | 12 | 50* | -2 | 1 | -2 | -1 | -18 | 5
COC(=O)CCC(=O)Nc1sc(C)c(C)c1C(N)=O | 2 | 43* | 17 | 1 | 2 | -3 | 18 | 3
CCCCCC[C@@H](CCCc1ccccc1OC)CN(CCCC)S(C)(=O)=O | / | / | / | 2 | / | / | / | /
C/C(=N\Nc1nc2ccccc2c(=O)n1O)c1ccco1 | 2 | 38* | -12 | 1 | 16 | -4 | 7 | -2
COc1ccc(Cc2nnc(N/N=C/c3ccc(O)cc3O)[nH]c2=O)cc1OC | -10 | 39* | / | 1 | 11 | -1 | 46* | 1
CCCOc1ccc(/C=c2\sc3ncnn3c2=O)cc1 | -8 | 73* | 0 | -2 | -10 | -1 | 39* | 3
